Records with an inconclusive call do not appear. Where a call stands in place of a potency, no number is given. Active and inactive are the calls of the source. Unless noted, calls follow the shape of the dose curve; as a rule, active = well fitted curve in the direction sought with a large enough effect; inconclusive = small, poorly fitted or top-dose-only effect, or another doubt; inactive = no such curve, though single readings can be large; an effect the other way counts as inactive or inconclusive.
Tests used:
Furin (Homo sapiens) = Furin (Homo sapiens) (UniProt P09958); experiment: Furin counterscreen qHTS for Zika virus inhibitors (AID 1347149);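 also: purified recombinant full-length human furin enzyme at 5 nM; fluorescence gain from furin cutting a BOC-RVRR-AMC peptide substrate over 15 min; top concentration of the series differs between compounds; nearly all actives have a fitted effect of over 70% in size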
Chain of Furin (Homo sapiens) (P09958 whole entry, looked up): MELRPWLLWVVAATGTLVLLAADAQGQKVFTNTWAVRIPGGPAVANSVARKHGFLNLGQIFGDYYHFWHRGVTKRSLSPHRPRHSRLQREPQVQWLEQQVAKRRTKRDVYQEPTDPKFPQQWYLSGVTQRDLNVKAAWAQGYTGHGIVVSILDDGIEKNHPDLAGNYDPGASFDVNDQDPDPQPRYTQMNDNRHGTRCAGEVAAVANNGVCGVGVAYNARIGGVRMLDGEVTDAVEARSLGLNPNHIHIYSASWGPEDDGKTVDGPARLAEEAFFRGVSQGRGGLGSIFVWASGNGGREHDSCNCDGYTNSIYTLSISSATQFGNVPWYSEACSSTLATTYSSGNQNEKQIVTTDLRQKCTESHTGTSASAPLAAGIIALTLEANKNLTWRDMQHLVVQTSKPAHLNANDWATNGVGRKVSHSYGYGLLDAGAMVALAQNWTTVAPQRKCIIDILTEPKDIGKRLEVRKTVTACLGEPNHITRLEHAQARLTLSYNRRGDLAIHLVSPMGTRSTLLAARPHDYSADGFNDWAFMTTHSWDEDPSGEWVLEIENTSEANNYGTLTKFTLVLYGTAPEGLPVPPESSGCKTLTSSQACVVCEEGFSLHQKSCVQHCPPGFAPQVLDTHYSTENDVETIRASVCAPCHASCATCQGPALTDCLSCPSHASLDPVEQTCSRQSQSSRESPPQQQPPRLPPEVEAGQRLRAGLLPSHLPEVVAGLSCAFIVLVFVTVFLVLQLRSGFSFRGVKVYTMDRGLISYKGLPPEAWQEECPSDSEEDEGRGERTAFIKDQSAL
Summary of the method: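 Fluorogenic cleavage of BOC-RVRR-AMC (2 microM final, Km ~15 µM) was monitored (ex 340, em 450 nm) at 37C after 15 min RT preincubation of 5 nM furin with compounds in HEPES pH 7.0 buffer with CaCl2 and Triton X-100. Percent inhibition was fitted to a 4-parameter Hill curve.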

[1] = system: Zika virus NS2B-NS3 protease (unlinked); experiment: Optimization of GU AMC qHTS for Zika virus inhibitors: Unlinked NS2B-NS3 protease assay (AID 1347151); also: nearly all actives have a fitted effect of over 80% in size
Summary of the method: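 In this qHTS, compounds acted on 25 nM unlinked Zika NS2B–NS3 in pH 8.0 Tris/Tween buffer. Cleavage of an AMC peptide ran 15 min at room temperature, to about 20% conversion.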

[2] = Vero cells viability qHTS for Zika virus inhibitors (AID 1347167)
Summary of the method: (§1)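 Compounds were tested in concentration series on cells grown in DMEM containing 4% FBS. After 24 to 48 hours, cellular ATP was measured by luminescence with CellTiter Glo.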

[3] = HepG2 cells viability qHTS for Zika virus inhibitors (AID 1347168)
Summary of the method: as §1

[4] = Tertiary RLuc qRT-PCR qHTS assay for Zika virus inhibitors (AID 1347169); also: top concentration of the series differs between compounds; nearly all actives have a fitted effect of over 55% in size
Summary of the method: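 Inhibition of ZIKV-RLuc replication in Vero cells, read as Renilla luminescence 1-1.5 hrs after live-cell substrate addition, following 48-72 hrs infection at MOI 1-2 in presence of compound.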

[5] = biological target: Catechol O-methyltransferase (Homo sapiens) (UniProt P21964); experiment: Confirmatory Screen for Target Class Profiling of Small Molecule Inhibitors of Methyltransferases (AID 1745852; calls by dose curve; also: potency is read from the fitted curve at half-maximal effect); conditions: MTase-Glo luminescence, SAH detection, recombinant enzyme; measured here: COMT max response; stronger effect = lower value
Chain of Catechol O-methyltransferase (Homo sapiens) (P21964 whole entry, looked up): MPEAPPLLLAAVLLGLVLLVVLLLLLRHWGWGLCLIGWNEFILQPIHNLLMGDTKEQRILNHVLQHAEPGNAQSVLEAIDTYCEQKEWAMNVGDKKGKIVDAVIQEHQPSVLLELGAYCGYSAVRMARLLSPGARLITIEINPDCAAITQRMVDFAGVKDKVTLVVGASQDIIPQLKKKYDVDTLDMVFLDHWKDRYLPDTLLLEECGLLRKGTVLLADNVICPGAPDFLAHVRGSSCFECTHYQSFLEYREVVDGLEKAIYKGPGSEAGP

[6] = biological target: Guanidinoacetate N-methyltransferase (Homo sapiens) (UniProt Q14353); experiment: as above; conditions: activity change, negative = inhibition: at 57.3 µM (top of the series) unless noted
[7] = biological target: Nicotinamide N-methyltransferase (Homo sapiens) (UniProt P40261); experiment: as above; conditions: MTase-Glo luminescence, SAH detection, recombinant enzyme; measured here: NNMT max response; stronger effect = lower value
Chain of Nicotinamide N-methyltransferase (Homo sapiens) (P40261 whole entry, looked up): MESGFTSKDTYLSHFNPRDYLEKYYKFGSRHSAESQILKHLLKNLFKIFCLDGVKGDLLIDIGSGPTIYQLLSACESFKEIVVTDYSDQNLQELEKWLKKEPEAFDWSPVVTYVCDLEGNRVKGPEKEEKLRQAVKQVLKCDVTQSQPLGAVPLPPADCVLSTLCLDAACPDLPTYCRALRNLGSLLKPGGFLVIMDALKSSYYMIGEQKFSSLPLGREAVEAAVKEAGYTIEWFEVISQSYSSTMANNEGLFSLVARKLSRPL

[8] = biological target: Phenylethanolamine N-methyltransferase (Homo sapiens) (UniProt P11086); experiment: as above; conditions: MTase-Glo luminescence, SAH detection, recombinant enzyme; measured here: PNMT max response; stronger effect = lower value
Chain of Phenylethanolamine N-methyltransferase (Homo sapiens) (P11086 whole entry, looked up): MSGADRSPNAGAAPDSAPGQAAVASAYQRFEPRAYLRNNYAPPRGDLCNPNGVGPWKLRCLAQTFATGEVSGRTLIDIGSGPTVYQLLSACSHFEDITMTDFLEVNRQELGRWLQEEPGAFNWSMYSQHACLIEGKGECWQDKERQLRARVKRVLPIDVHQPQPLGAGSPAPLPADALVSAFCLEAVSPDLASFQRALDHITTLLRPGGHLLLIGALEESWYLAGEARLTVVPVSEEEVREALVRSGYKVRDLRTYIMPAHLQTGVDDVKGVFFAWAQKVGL

[9] = system: Zika virus NS2B-NS3 protease (linked construct); experiment: Confirmatory screen NINDS AMC qHTS for Zika virus inhibitors (AID 1347152);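 also: AMC fluorescence gain from cleaved Bz-Nle-KRR-AMC substrate over 15 min; top concentration of the series differs between compounds; nearly all actives have a fitted effect of over 70% in size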
Summary of the method: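 Concentration-response confirmation used the NINDS linked protease (NS2B hydrophilic domain joined to NS3 protease domain), 1 nM, with a 15-min compound preincubation. Substrate, Nle-KRR-AMC at 10 microM, was read by UV fluorescence before and after 15 min.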

[10] = system: Zika virus NS2B-NS3 protease (unlinked complex); experiment: Confirmatory screen GU AMC qHTS for Zika virus inhibitors (AID 1347153); also: nearly all actives have a fitted effect of over 70% in size
Summary of the method: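 Fluorescence change (ex 340/em 450 nm) over 15 min, ~20% substrate conversion, normalized to no-inhibitor and no-enzyme controls, then Hill-fitted. Unlinked protease at 25 nM; AMC peptide 10 µM.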

[11] = ZIKV-mCherry secondary qHTS for Zika virus inhibitors (AID 1347158); also: top concentration of the series differs between compounds
Summary of the method: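 After overnight seeding at 37 °C, Vero cells receive compound and then ZIKV-mCherry (MOI 1). Following 48-72 h infection, cells are fixed, counterstained with Hoechst, and imaged; percent infected cells is derived from an mCherry intensity cut-off of 450 RFU.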

[12] = system: Zika virus NS2B-NS3 protease (linked construct); experiment: 384 well plate NINDS Rhodamine confirmatory qHTS for Zika virus inhibitors (AID 1347164); also: nearly all actives have a fitted effect of over 65% in size; also: potency is read from the fitted curve at half-maximal effect; as to activity change, negative = inhibition: top concentration of the series differs between compounds
Summary of the method: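 Cleavage of Ac-LKRR-Rhodamine 110 (10 microM final) by linked protease (final 5, 30 or 60 nM) was followed as fluorescence at 485/538 nm after 25 min, room temperature, dark. Compounds preincubated ~15 min.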

[13] = system: Zika virus NS2B-NS3 protease (linked); experiment: 384 well plate NINDS AMC confirmatory qHTS for Zika virus inhibitors (AID 1347163); also: nearly all actives have a fitted effect of over 50% in size; also: potency is read from the fitted curve at half-maximal effect;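 as to activity change, negative = inhibition: linked protease at 5 30 or 60 nM final depending on run; fluorescence of AMC released from Ac-VKTGKR-AMC peptide cleaved by the protease; top concentration of the series differs between compounds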
Summary of the method: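 Linked protease 5/30/60 nM final; cpds up to 1 mM final, ~15 min preinc. Substrate Ac-VKTGKR-AMC 30 microM final. RT, dark, 25 min; FI ex 355/em 460; normalized to no-enzyme/no-inhibitor ctrls.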

[14] = system: Zika virus NS2B-NS3 protease; experiment: Primary screen GU AMC qHTS for Zika virus inhibitors (AID 1347154); also: potency is read from the fitted curve at half-maximal effect; nearly all actives have a fitted effect of over 70% in size
Summary of the method: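 Fluorogenic AMC-substrate cleavage by noncovalent NS2B-NS3 protease complex (25 nM, pH 8.0 Tris buffer with Tween 20) followed for 15 minutes at room temperature (~20% conversion). Percent inhibition from ex340/em450 signal change, fitted by 4-parameter Hill equation.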

[15] = Confirmatory screen NINDS Rhodamine qHTS for Zika virus inhibitors (AID 1347161);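 also: purified Zika NS2B-NS3 protease with linked NS2B cofactor domain and Rhodamine110 peptide substrate; nearly all actives have a fitted effect of over 60% in size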
Summary of the method: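 Purified linked NS2B-NS3 protease (NS2B hydrophilic domain joined to NS3 protease by flexible linker), 25 nM in 10 mM Tris-HCl pH 8.0, 0.01% Tween 20. Compounds titrated, 15 min preincubation at room temperature; 1.5 microM Rhodamine110 substrate, FITC fluorescence change over 15 min.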

**Q.** For `O=C1OC2(c3ccccc31)c1ccc3cc(O)ccc3c1Oc1c2ccc2cc(O)ccc12`, which Potency (Furin (Homo sapiens)) is on record?
**A.** The Potency was “inactive”.

**Q.** Which results are given for `Nc1ncnc2c1ncn2[C@@H]1O[C@H](C[C@@H](N)CC[C@H](N)C(=O)O)[C@@H](O)[C@H]1O`?
**A.** Potency (Furin (Homo sapiens)): inactive; Potency [1]: inactive; Potency [2]: inactive; Potency [3]: inactive; Potency [4]: inactive; activity [5]: -81.8%; Potency [6]: 21.7 µM (active); activity [7]: -74.5%; activity [8]: -86.5%

**Q.** With `O=C(O)c1cccc(-c2cc(C(F)(F)F)ccc2Cl)c1` as the compound, how does the Potency (Furin (Homo sapiens)) read?
**A.** The Potency was “inactive”.

**Q.** And the Potency [9]?
**A.** Its Potency is “inactive”.

**Q.** And the Potency [10]?
**A.** The Potency was “inactive”.

**Q.** And the Potency [11]?
**A.** The Potency was “inactive”.

**Q.** What about the Potency [4] of the same compound?
**A.** The Potency was “inactive”.

**Q.** What does the source list for `CC(C)CN1CC(COc2cccc(C(F)(F)F)c2)Oc2ccnc(-c3ccc(OCC(=O)O)cc3)c2C1=O` (stereo unspecified)?
**A.** Potency (Furin (Homo sapiens)): inactive; Potency [9]: inactive; Potency [10]: inactive; Potency [12]: 141 µM (active); Potency [4]: inactive

**Q.** With `O=C(O)c1cccc(-c2cccc(C(F)(F)F)c2)c1` as the compound, how does the Potency (Furin (Homo sapiens)) read?
**A.** The Potency was “inactive”.

**Q.** What about the Potency [9] of the same compound?
**A.** Its Potency is “inactive”.

**Q.** And the Potency [10]?
**A.** The Potency was “inactive”.

**Q.** And the Potency [11]?
**A.** Its Potency is “inactive”.

**Q.** And the Potency [12]?
**A.** The Potency was 501 µM (active).

**Q.** For `Cc1cccc(C)c1NS(=O)(=O)c1ccc(NS(=O)(=O)c2ccc3c(c2)OCCO3)cc1`, which Potency (Furin (Homo sapiens)) is on record?
**A.** Its Potency is “inactive”.

**Q.** What about the Potency [9] of the same compound?
**A.** Its Potency is “inactive”.

**Q.** And the Potency [10]?
**A.** Its Potency is “inactive”.

**Q.** And the Potency [13]?
**A.** Its Potency is 200 µM (active).

**Q.** What about the Potency [12] of the same compound?
**A.** The Potency was 126 µM (active).

**Q.** Which Potency (Furin (Homo sapiens)) does the source give for `CCOC(=O)O[C@H](C)OC(=O)C1N2C(=O)[C@H](NC(=O)[C@H](N)c3ccccc3)C2SC1(C)C` (stereo partly specified) here?
**A.** Its Potency is “inactive”.

**Q.** And the Potency [9]?
**A.** Its Potency is “inactive”.

**Q.** What about the Potency [10] of the same compound?
**A.** Its Potency is “inactive”.

**Q.** What about the Potency [14] of the same compound?
**A.** The Potency was 26.7 µM (active).

**Q.** What about the Potency [15] of the same compound?
**A.** Its Potency is “inactive”.

**Q.** What about the Potency [2] of the same compound?
**A.** The Potency was “inactive”.

**Q.** And the Potency [3]?
**A.** Its Potency is “inactive”.

**Q.** With `Nc1ncnc2c1ncn2[C@@H]1O[C@H](CSCC[C@H](N)C(=O)O)[C@@H](O)[C@H]1O` as the compound, how does the Potency (Furin (Homo sapiens)) read?
**A.** Its Potency is “inactive”.

**Q.** And the Potency [1]?
**A.** Its Potency is “inactive”.

**Q.** What about the Potency [11] of the same compound?
**A.** Its Potency is “inactive”.

**Q.** What about the Potency [13] of the same compound?
**A.** Its Potency is “inactive”.

**Q.** What about the Potency [12] of the same compound?
**A.** Its Potency is “inactive”.

**Q.** What about the Potency [2] of the same compound?
**A.** The Potency was “inactive”.

**Q.** What about the Potency [3] of the same compound?
**A.** The Potency was “inactive”.

**Q.** And the Potency [4]?
**A.** Its Potency is “inactive”.

**Q.** With `COc1ccc(/C=C(\C#N)c2nc(-c3cc4c(ccc5ccccc54)oc3=O)cs2)cc1O` as the compound, how does the Potency (Furin (Homo sapiens)) read?
**A.** The Potency was “inactive”.

Reference: PubChem BioAssay (NCATS)
